85 compounds from paper PMC4336329 (PLoS ONE, 2015) can be followed below.

Out of some 310,000 compounds screened, about 14,000 (4.5%) showed an effect of 50% or more. The effect is printed as a negative number. Only a selection was taken, and strong results are over-represented in it overall.
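Also: peak tail current of the secondary pulse compared with the same well before compound.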

For the assay, the target named is human ether-à-go-go-related gene (hERG) potassium channel (human, UniProt Q12809). The assay can be described thus: primary screen, population patch clamp on CHO cells stably expressing hERG; higher = less effect of the substance.
human ether-à-go-go-related gene (hERG) potassium channel, sequence (Q12809 whole entry, looked up): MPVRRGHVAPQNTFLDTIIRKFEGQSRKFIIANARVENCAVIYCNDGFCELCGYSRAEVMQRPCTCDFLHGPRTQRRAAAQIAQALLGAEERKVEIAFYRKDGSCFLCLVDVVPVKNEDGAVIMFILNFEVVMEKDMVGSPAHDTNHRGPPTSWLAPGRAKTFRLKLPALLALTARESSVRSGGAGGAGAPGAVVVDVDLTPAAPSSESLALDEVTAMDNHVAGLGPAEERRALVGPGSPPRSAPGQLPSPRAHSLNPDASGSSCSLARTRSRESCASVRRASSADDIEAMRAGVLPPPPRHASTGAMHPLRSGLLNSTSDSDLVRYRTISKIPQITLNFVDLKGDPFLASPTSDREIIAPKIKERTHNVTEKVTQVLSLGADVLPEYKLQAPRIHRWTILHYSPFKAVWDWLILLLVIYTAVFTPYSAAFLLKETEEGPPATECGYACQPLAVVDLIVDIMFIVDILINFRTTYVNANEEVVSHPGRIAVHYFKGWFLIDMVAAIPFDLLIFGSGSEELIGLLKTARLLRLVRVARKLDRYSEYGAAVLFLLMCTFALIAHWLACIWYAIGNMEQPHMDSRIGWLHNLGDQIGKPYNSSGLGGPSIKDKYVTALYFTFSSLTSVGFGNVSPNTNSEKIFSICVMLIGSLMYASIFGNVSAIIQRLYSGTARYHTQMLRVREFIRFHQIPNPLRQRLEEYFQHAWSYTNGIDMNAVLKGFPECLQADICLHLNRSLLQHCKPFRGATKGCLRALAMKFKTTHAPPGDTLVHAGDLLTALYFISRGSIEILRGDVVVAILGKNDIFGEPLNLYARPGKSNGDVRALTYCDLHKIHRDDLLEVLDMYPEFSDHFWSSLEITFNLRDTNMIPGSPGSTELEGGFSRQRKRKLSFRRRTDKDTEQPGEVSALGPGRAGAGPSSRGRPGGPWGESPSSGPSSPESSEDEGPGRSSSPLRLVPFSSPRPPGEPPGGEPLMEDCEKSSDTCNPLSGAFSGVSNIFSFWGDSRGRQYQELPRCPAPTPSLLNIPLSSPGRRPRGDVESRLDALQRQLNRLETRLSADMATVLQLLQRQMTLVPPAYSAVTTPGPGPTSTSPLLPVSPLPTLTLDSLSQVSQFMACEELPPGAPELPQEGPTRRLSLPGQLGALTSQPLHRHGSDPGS
`O=C(O)COCC(=O)Nc1ccc(OCCc2ccccc2)cc1`: the “hERG current change (%, negative = inhibition) at 10uM” value stood at 11.8%. The value for `O=S1OC(c2ccccc2)c2cc(Cl)ccc21` (stereo not shown) was 11%; that for `CCOCCCNC(=O)C(NC(=O)c1cnccn1)c1ccc(C)cc1` (stereo not shown) was 30.4%; that for `COc1ccc(CN(C)C2CCCCC2)cc1` was -25.1%. The value for `CC(=O)c1cccc(OCc2cc(C(=O)NCCC3=CCCCC3)no2)c1` was 7.85%. As for `CCOc1ccc(OCC)c(NC(=O)CN2CCN(C(=O)c3ccco3)CC2)c1`, the figure is -59%; as for `CCOc1ccccc1N1CC(C(=O)N2CCc3ccccc3C2)CC1=O` (stereo not shown), -19.4%. On to `Cc1cc(C)cc(SCc2noc(C(=O)NC(C)C)c2C(=O)O)c1`, for which the “hERG current change (%, negative = inhibition) at 10uM” value is recorded as 33.6%. The value for `COc1cccc(NC(C)C(=O)N2CC(C)OC(C)C2)c1` (stereo not shown) was -1.96%; that for `CCOC(=O)c1[nH]c2ccc(OC)cc2c1N=CN(C)C` was -7.13%. The value for `CCn1c2ccccc2c2cc(CN3CCN(Cc4cc(OC)ccc4O)CC3)ccc21.O=C(O)C(=O)O` was 7.15%. As for `CCOC(=O)c1c(NC(=O)CSc2nnc(Cc3csc(N)n3)n2C)sc(C)c1C`, the figure is -51.8%. As for `O=C(CCc1nnc2n(Cc3ccc(F)cc3)c(=O)c3ccccc3n12)N1CCN(c2ccccn2)CC1`, the “hERG current change (%, negative = inhibition) at 10uM” value is on record as -79.2%.

As for `COc1ccccc1CNC(=O)COC(=O)c1ccc(C)s1`, the “hERG current change (%, negative = inhibition) at 10uM” value is 3.82%. As for `CCn1c(SCc2ccccc2)nnc1C1CCCCC1`, the figure is -11.2%; as for `O=S1(=O)CC2SC(=S)N(c3ccccc3)C2C1` (stereo not shown), 7.98%. As for `CC(=O)O.CN1CCCC(CN2c3ccccc3Sc3ccccc32)C1` (stereo not shown), the “hERG current change (%, negative = inhibition) at 10uM” value is -28.4%. As for `O=C(CN1C(=O)NC2(CCCCCC2)C1=O)N1CCC(Cc2ccccc2)CC1`, the figure is -24.4%. As to `CCOC(=O)N1CCN(C(=O)CN(Cc2ccc(Cl)cc2)S(=O)(=O)c2ccccc2)CC1`, the “hERG current change (%, negative = inhibition) at 10uM” value was -70.1%. As for `O=S(=O)(Cc1cc(-c2ccccc2)no1)c1ccccc1`, the figure is -2.75%; as for `CCOc1ccc(OCCC(=O)OCC(=O)N2CCN(c3ccc(OC)cc3)CC2)cc1`, 6.92%. As for `CCOC(=O)N1CCN(C(=O)CN(Cc2ccc(Cl)cc2)S(=O)(=O)c2ccc(C)cc2)CC1`, the figure is -42.8%; as for `O=[N+]([O-])c1cccnc1N1CCCCC1`, 5.7%.

Consider `O=C(CSc1nc(=O)n(CCCN2CCOCC2)c2c1CCCC2)Nc1cccc(F)c1`, for which the “hERG current change (%, negative = inhibition) at 10uM” value is recorded as -56.2%. As for `Cc1ccc(/C=C2\Oc3c(ccc(O)c3CN3CCN(C)CC3)C2=O)cc1`, the figure is -15%; as for `O=C(COc1ccccc1Cl)Nc1ccc2c(c1)OCO2`, 11.1%. The value for `N#Cc1sc(C(N)=O)c(-c2ccccc2)c1-c1ccccc1` was 9.86%; that for `COc1cc(Cl)c(CN2CCCC(CO)(Cc3ccccc3)C2)cc1OC` (stereo not shown) was -55.2%; that for `CC(=O)Oc1cc2cccc(OC(C)=O)c(=O)c2c(OC(C)=O)c1OC(C)=O` was 1.34%.

Consider `Cc1cc(Nc2cccc(F)c2)n2nc(C)nc2n1`, for which the “hERG current change (%, negative = inhibition) at 10uM” value is -12.1%.

With `CCOC(=O)N1CCN(C(=O)c2ccc3c(c2)sc2nc(-c4ccccc4)cn23)CC1`, the “hERG current change (%, negative = inhibition) at 10uM” value was -49.3%.

For `O=C(COC(=O)C1=COCCO1)Nc1ccc(F)c(F)c1`, the “hERG current change (%, negative = inhibition) at 10uM” value is -1.21%. The value for `O=C(O)C1=C[C@@H](c2coc3ccccc3c2=O)C[C@@H](OCCCCO)O1` was 22.8%. `O=C(C1CCCN(S(=O)(=O)c2ccc(Cl)cc2)C1)N(Cc1cccs1)C1CC1` (stereo not shown): the “hERG current change (%, negative = inhibition) at 10uM” value is reported as -63%. The value for `Cn1nnnc1SCC(=O)N1c2ccccc2Sc2ccc(Cl)cc21` was -16.4%; that for `O=C(O)/C=C/C(=O)Nc1ccc(Oc2ncnc3cc(Cl)ccc23)nc1` was 18.4%; that for `COc1cc2c(cc1OC)C(C)N(CCN1C(=O)c3ccccc3C1=O)CC2` (stereo not shown) was 17.5%. The value for `COc1ccc(C(=O)Nc2ccc(Nc3ccccc3)cc2)cc1[N+](=O)[O-]` was -37%; that for `Nc1nc(COC(=O)C2CC(=O)N(Cc3ccccc3Cl)C2)nc(Nc2ccccc2)n1` (stereo not shown) was -55.6%; that for `Cc1ccc(-c2cc(C(=O)N3CCN(c4ccccc4O)CC3)c3ccccc3n2)o1` was -70.9%. The value for `CCCCCCCCCCOC(=O)Cn1c(COc2ccc(Cl)cc2)[n+](C)c2ccccc21.[Cl-]` was -76.2%. Regarding `CN(C1CCCCC1)S(=O)(=O)c1cccc(C(=O)OCC(=O)NC2CCCc3ccccc32)c1` (stereo not shown), the “hERG current change (%, negative = inhibition) at 10uM” value is recorded as -13.9%. For `COc1ccc(C2c3ccc4ccccc4c3Oc3ncn(CCCO)c(=N)c32)cc1` (stereo not shown), the “hERG current change (%, negative = inhibition) at 10uM” value is given as -71.6%. As for `CN1C(c2ccc(F)cc2)=CS/C1=C(\C#N)c1nnc2n1-c1ccccc1SC2`, the figure is -45.5%; as for `O=C(c1ccco1)N1CCN(C2CC(=O)N(c3ccc(F)c(Cl)c3)C2=O)CC1` (stereo not shown), -14.2%; as for `COc1cccc(CNCc2ccc(OC)cc2OC)c1.O=C(O)C(=O)O`, -14.1%. The value for `Cc1ccc2c(c1)C(O)(CC(=O)c1ccc(C)s1)C(=O)N2` (stereo not shown) was 21.4%; that for `CCN(CC)CCOc1ccc2c(c1)C(=NO)c1cc(OCCN(CC)CC)ccc1-2.Cl` was -16.4%. As for `CCCC(=O)Nc1cccc(C(=O)Nc2ccccc2OCC)c1`, the figure is -14.7%; as for `CCOC(=O)c1c(S(=O)(=O)NCc2cccs2)c(C)n(C)c1C`, -12.1%. For the compound `COc1cccc(Cl)c1NC(=O)N1CCN(c2cc(C)nc3ccccc23)CC1`, the “hERG current change (%, negative = inhibition) at 10uM” value is on record as -75.3%. The value for `C=CCNC(=O)C1CCN(c2nc(C)cc(-c3ccccc3)n2)CC1` was -51.3%; that for `CCOC(=O)C1CCN(c2nc3ccccc3nc2C(C#N)C(=O)OC(C)COC)CC1` (stereo not shown) was -13.9%; that for `COc1cc(/C=C2/SC(=S)NC2=O)ccc1OS(=O)(=O)c1ccc(C)cc1` was 39.8%. As for `Cc1nc(CN2CCN(C(=O)c3ccc(C(C)(C)C)cc3)CC2)cs1.Cl`, the figure is -3.25%; as for `CN(C)c1ccc(/C=C/C=N/Nc2nc(N3CCOCC3)nc(N3CCOCC3)n2)cc1`, 0.992%. As for `COc1ccc(-c2nn(-c3ccccc3)cc2C(=O)N2c3ccc(C)cc3C3CN(C)CCC32)cc1` (stereo not shown), the figure is -31.7%; as for `COc1ccc(CCN(C)C(=O)c2cc(-c3ccccc3)nc3ccc(C)cc23)cc1OC`, -52.1%. Turning to `Cc1ccc2nc3c(c(C(=O)O)c2c1)CCC3`, the “hERG current change (%, negative = inhibition) at 10uM” value is 2.29%.

Regarding `O=C(N/N=C/C(Br)=C/c1ccccc1)C1CC1`, the “hERG current change (%, negative = inhibition) at 10uM” value is recorded as 32.2%. Consider `CCOC(=O)C1CCCN(C(=O)/C=C/c2cccc([N+](=O)[O-])c2)C1` (stereo not shown), for which the “hERG current change (%, negative = inhibition) at 10uM” value is given as -41.8%. Regarding `CCN(CC)S(=O)(=O)c1ccc(Cl)c(C(=O)Nc2cc(C)nn2-c2ccccc2)c1`, the “hERG current change (%, negative = inhibition) at 10uM” value is recorded as -26.3%. Regarding `O=C(NCCN1CCCCC1)/C(=N\O)c1ccccc1`, the “hERG current change (%, negative = inhibition) at 10uM” value is reported as 5.35%.

With `CCN(CC)S(=O)(=O)c1cc(-c2nn(C)c(=O)c3ccccc23)ccc1C`, the “hERG current change (%, negative = inhibition) at 10uM” value is on record as -53.5%.

For the compound `O=C1c2ccccc2C(=O)C12OC2c1cccc2ccccc12` (stereo not shown), the “hERG current change (%, negative = inhibition) at 10uM” value was -69.2%. As for `O=C(NC1C2CC3CC(C2)CC1C3)c1ccc(N2CCNCC2)c([N+](=O)[O-])c1` (stereo not shown), the figure is -18%; as for `O=C(Nc1ccc(-c2noc(-c3cccs3)n2)cc1)c1cccnc1`, -3.79%. As for `CC1CN(C2CCN(S(=O)(=O)c3ccc4ccccc4c3)CC2)CC(C)O1` (stereo not shown), the figure is -22.5%; as for `CN1CCN(C2=Nc3cc(F)ccc3Cc3ccccc32)CC1`, -35.7%; as for `CCC1C(=O)N=C(SCC(=O)Nc2cccc3ccccc23)NC1=O` (stereo not shown), -7.84%. As to `C=CCN(c1ccc(C(=O)NCCc2ccccc2)cc1)S(C)(=O)=O`, the “hERG current change (%, negative = inhibition) at 10uM” value was -6.23%. Take `Cc1cc(NC(=O)CSc2nnc(-c3ccncc3)n2Cc2ccccc2)n(-c2ccccc2)n1`: the “hERG current change (%, negative = inhibition) at 10uM” value is -58.8%. Take `O=C(Oc1nsnc1N1CCOCC1)N1CCOCC1`: the “hERG current change (%, negative = inhibition) at 10uM” value is recorded as 15.3%. As for `OCC#CC[N+]1(CC#Cc2ccccc2)CCCC1.[Br-]`, the figure is 14.5%; as for `Cc1cc(NC(=O)c2c(-c3c(Cl)cccc3Cl)noc2C)n(C)n1`, 16%; as for `Cc1ccnn1C(C)C(=O)O` (stereo not shown), 26.3%. As to `Cc1ccc(Nc2cc(C)nc(NCc3ccccc3)n2)cc1`, the “hERG current change (%, negative = inhibition) at 10uM” value is -5.08%. As for `CN(C)CCCN(Cc1ccccc1)C(=S)NCc1ccccc1`, the figure is -24.7%; as for `O=C(c1ccc(CS(=O)Cc2ccc(Cl)cc2)o1)N1CCN(c2ccc(F)cc2)CC1` (stereo not shown), -62.1%.

As to `O=C(CN1CCc2ccccc2C1)NCC(=O)Nc1ccc(F)cc1`, the “hERG current change (%, negative = inhibition) at 10uM” value is 13.5%. The value for `CCC1(C)Cc2c(sc3c2c(=O)n(-c2ccccc2)c(=O)n3C)CO1` (stereo not shown) was 5.26%; that for `Cc1nnc2n(c1=O)N=C(c1ccc(Cl)cc1)CS2` was 6.25%; that for `O=C(CN1C(=O)NC(Cc2ccccc2)C1=O)Nc1ccc(OC(F)(F)F)cc1` (stereo not shown) was -13.9%. As for `CCC(=O)NC(C)C(c1cccs1)N1CCN(Cc2ccccc2)CC1` (stereo not shown), the figure is -11.6%. As for `Cc1ccc(S(=O)(=O)N2CCOCC2)cc1NC(=O)C(c1ccc(Cl)cc1)C(C)C` (stereo not shown), the figure is 1.8%.
